{"source": "PubChem BioAssay", "key": {"[1]": {"system": "XIP peptide (Xip251-270) binding", "test": "small-molecule binders of XIP peptide, primary screen, biochemical, small-molecule microarray, fluorescence 635/667 nm, 0.1 µg/mL protein (AID 1182)", "conditions": "fluorescent protein binding, 635 nm, higher = more signal, called active from +8 up or from −8 down"}, "XIP peptide (Xip251-270)": {"system": "XIP peptide (Xip251-270)", "test": "small-molecule binders of XIP peptide, primary screen, biochemical, small-molecule microarray, fluorescence 635/667 nm, 0.5 µg/mL protein (AID 1183)", "conditions": "small-molecule microarray binding, fluorescence 635 nm; higher = more signal"}, "[2]": {"test": "Plasmodium falciparum growth inhibition, primary screen, strain 3D7, DAPI fluorescence, 100 nL (AID 1184);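 also: parasites grown inside human red blood cells in medium with human serum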", "conditions": "P. falciparum 3D7 growth, 3 d, higher = more signal"}, "[3]": {"target": "Homeobox protein Hox-A13 (Mus musculus) (UniProt Q62424)", "sequence (Q62424 whole entry, looked up)": "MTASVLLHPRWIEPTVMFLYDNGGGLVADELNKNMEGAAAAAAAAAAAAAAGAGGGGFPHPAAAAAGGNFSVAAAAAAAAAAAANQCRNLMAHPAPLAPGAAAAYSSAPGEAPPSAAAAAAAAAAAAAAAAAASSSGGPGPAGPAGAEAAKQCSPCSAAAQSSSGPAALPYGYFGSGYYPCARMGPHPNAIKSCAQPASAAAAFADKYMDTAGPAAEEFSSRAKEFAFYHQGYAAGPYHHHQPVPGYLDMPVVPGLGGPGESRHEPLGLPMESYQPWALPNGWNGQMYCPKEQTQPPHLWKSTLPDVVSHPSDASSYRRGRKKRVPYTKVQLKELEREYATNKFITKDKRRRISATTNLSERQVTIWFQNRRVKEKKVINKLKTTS", "test": "inhibitors of HoxA13-DNA binding, primary screen, biochemical, fluorescence polarization, labeled oligonucleotide (AID 1185)", "conditions": "15 min, higher = more signal, called active from +8 up or from −8 down"}, "[4]": {"test": "inhibitors of hydroxyurea-induced Chk1 phosphorylation, primary screen, imaging, HeLa, phospho-Chk1 antibody, percent positive cells (AID 1186)", "conditions": "hydroxyurea-induced phospho-Chk1 immunofluorescence imaging, higher = more signal"}, "[5]": {"test": "inhibitors of hydroxyurea-induced Chk1 phosphorylation, primary screen, imaging, HeLa, phospho-Chk1 nuclear intensity (AID 1187)", "conditions": "hydroxyurea-induced phospho-Chk1 immunofluorescence imaging, higher = more signal"}}, "note": "Calls of active or inactive are those of the source. Unless noted, no rule for the calls is given here.", "data": [{"smiles": "COc1ccc(C#Cc2ccc3c(c2)[C@]2(C(=O)N3)[C@H](C(=O)N3CCc4cc(OC)c(OC)cc4C3)[C@H]3C(=O)O[C@H](c4ccccc4)[C@H](c4ccccc4)N3[C@@H]2c2ccc(OCCO)cc2)cc1", "values": [{"measurement": "composite z-score", "setting": "[1]", "value": "0.53 (inactive)"}, {"measurement": "composite z-score", "setting": "XIP peptide (Xip251-270)", "value": 0.598}, {"measurement": "z-score", "setting": "[2]", "value": -1.36}, {"measurement": "z-score", "setting": "[3]", "value": "-2.71 (inactive)"}, {"measurement": "z-score", "setting": "[4]", "value": "-0.122 (inactive)"}, {"measurement": "z-score", "setting": "[5]", "value": "2.93 (inactive)"}]}, {"smiles": "Cc1ccc(C(C)CC(O)C2C=CC3C(=O)NC(=O)C3N2Nc2ccccn2)o1", "note": "(configuration not stated)", "values": [{"measurement": "composite z-score", "setting": "[1]", "value": "0.673 (inactive)"}, {"measurement": "composite z-score", "setting": "XIP peptide (Xip251-270)", "value": 0.881}, {"measurement": "z-score", "setting": "[2]", "value": 0.281}, {"measurement": "z-score", "setting": "[3]", "value": "-2.14 (inactive)"}, {"measurement": "z-score", "setting": "[4]", "value": "0.333 (inactive)"}, {"measurement": "z-score", "setting": "[5]", "value": "0.0304 (inactive)"}]}, {"smiles": "CC(C)(C)OC(=O)CC[C@@]1(C(=O)NCC(O)CO)N=C(c2ccc(OCCCO)cc2)O[C@@H]1c1ccccc1", "note": "(some centres not stated)", "values": [{"measurement": "composite z-score", "setting": "[1]", "value": "0.826 (inactive)"}, {"measurement": "composite z-score", "setting": "XIP peptide (Xip251-270)", "value": 0.942}, {"measurement": "z-score", "setting": "[2]", "value": 0.649}, {"measurement": "z-score", "setting": "[3]", "value": "-4.48 (inactive)"}, {"measurement": "z-score", "setting": "[4]", "value": "0.184 (inactive)"}, {"measurement": "z-score", "setting": "[5]", "value": "-0.14 (inactive)"}]}, {"smiles": "C=CC[C@@]1(C(=O)NCc2ccccc2)N=C(c2ccc(OCCCO)cc2)O[C@@H]1c1ccccc1CN=[N+]=[N-]", "values": [{"measurement": "composite z-score", "setting": "[1]", "value": "-0.0368 (inactive)"}, {"measurement": "composite z-score", "setting": "XIP peptide (Xip251-270)", "value": 0.496}, {"measurement": "z-score", "setting": "[2]", "value": -2.28}, {"measurement": "z-score", "setting": "[3]", "value": "-10.5 (active)"}, {"measurement": "z-score", "setting": "[4]", "value": "0.168 (inactive)"}, {"measurement": "z-score", "setting": "[5]", "value": "0.43 (inactive)"}]}, {"smiles": "CC(C)N1C(=O)c2ccccc2[C@](C)(C(=O)NC2CC2)[C@@H]1c1ccc(CO)cc1", "values": [{"measurement": "composite z-score", "setting": "[1]", "value": "-0.318 (inactive)"}, {"measurement": "composite z-score", "setting": "XIP peptide (Xip251-270)", "value": 0.0807}, {"measurement": "z-score", "setting": "[2]", "value": -0.335}, {"measurement": "z-score", "setting": "[3]", "value": "-1.64 (inactive)"}, {"measurement": "z-score", "setting": "[4]", "value": "-0.119 (inactive)"}, {"measurement": "z-score", "setting": "[5]", "value": "0.0866 (inactive)"}]}, {"smiles": "C=C(C(=O)CC[C@@H](OC(=O)c1cccnc1)c1ccc(CO)o1)C(C)C", "values": [{"measurement": "composite z-score", "setting": "[1]", "value": "-0.239 (inactive)"}, {"measurement": "composite z-score", "setting": "XIP peptide (Xip251-270)", "value": 0.249}, {"measurement": "z-score", "setting": "[2]", "value": -0.188}, {"measurement": "z-score", "setting": "[3]", "value": "-4.55 (inactive)"}, {"measurement": "z-score", "setting": "[4]", "value": "0.647 (inactive)"}, {"measurement": "z-score", "setting": "[5]", "value": "0.501 (inactive)"}]}, {"smiles": "C#C[C@H]1Oc2ccccc2S(=O)(=O)N2CCC[C@@H]12", "values": [{"measurement": "composite z-score", "setting": "[1]", "value": "-0.267 (inactive)"}, {"measurement": "composite z-score", "setting": "XIP peptide (Xip251-270)", "value": -0.286}, {"measurement": "z-score", "setting": "[2]", "value": 0.562}, {"measurement": "z-score", "setting": "[3]", "value": "-1.15 (inactive)"}, {"measurement": "z-score", "setting": "[4]", "value": "0.528 (inactive)"}, {"measurement": "z-score", "setting": "[5]", "value": "0.526 (inactive)"}]}, {"smiles": "Cc1cccc(/C=C/C=O)c1", "values": [{"measurement": "composite z-score", "setting": "[1]", "value": "0.43 (inactive)"}, {"measurement": "composite z-score", "setting": "XIP peptide (Xip251-270)", "value": 0.838}, {"measurement": "z-score", "setting": "[2]", "value": 0.787}, {"measurement": "z-score", "setting": "[3]", "value": "-1.05 (inactive)"}, {"measurement": "z-score", "setting": "[4]", "value": "0.381 (inactive)"}, {"measurement": "z-score", "setting": "[5]", "value": "0.412 (inactive)"}]}, {"smiles": "CN(C)CCCN1C(=O)[C@@]2(c3ccc([N+](=O)[O-])cc3)CC(=O)N(C3CCCCC3)[C@@H]2c2ccc(CO)cc21", "values": [{"measurement": "composite z-score", "setting": "[1]", "value": "-0.157 (inactive)"}, {"measurement": "composite z-score", "setting": "XIP peptide (Xip251-270)", "value": -0.0092}, {"measurement": "z-score", "setting": "[2]", "value": 0.615}, {"measurement": "z-score", "setting": "[3]", "value": "-0.595 (inactive)"}, {"measurement": "z-score", "setting": "[4]", "value": "-0.659 (inactive)"}, {"measurement": "z-score", "setting": "[5]", "value": "-0.648 (inactive)"}]}, {"smiles": "Cc1ccc(S[C@]2(C(=O)NCCCN(C)C)CC(=O)N(Cc3ccccc3)[C@@H]2c2ccc(CO)cc2)cc1", "values": [{"measurement": "composite z-score", "setting": "[1]", "value": "-0.712 (inactive)"}, {"measurement": "composite z-score", "setting": "XIP peptide (Xip251-270)", "value": 0.135}, {"measurement": "z-score", "setting": "[2]", "value": -1.07}, {"measurement": "z-score", "setting": "[3]", "value": "-2.18 (inactive)"}, {"measurement": "z-score", "setting": "[4]", "value": "0.327 (inactive)"}, {"measurement": "z-score", "setting": "[5]", "value": "0.603 (inactive)"}]}, {"smiles": "CN(C)CCCC[C@@H]1NC(=O)[C@@H]2C[C@H](C(=O)NCc3ccc(F)cc3)[C@H](c3cccc(OCCO)c3)N2C1=O", "values": [{"measurement": "composite z-score", "setting": "[1]", "value": "0.658 (inactive)"}, {"measurement": "composite z-score", "setting": "XIP peptide (Xip251-270)", "value": 0.813}, {"measurement": "z-score", "setting": "[2]", "value": -0.459}, {"measurement": "z-score", "setting": "[3]", "value": "-3.36 (inactive)"}, {"measurement": "z-score", "setting": "[4]", "value": "0.445 (inactive)"}, {"measurement": "z-score", "setting": "[5]", "value": "0.314 (inactive)"}]}, {"smiles": "Cc1cc(C)c(C(O)C2C=CC3C(=O)NC(=O)C3N2Nc2ccccn2)c(C)c1", "note": "(configuration not stated)", "values": [{"measurement": "composite z-score", "setting": "[1]", "value": "0.702 (inactive)"}, {"measurement": "composite z-score", "setting": "XIP peptide (Xip251-270)", "value": 0.103}, {"measurement": "z-score", "setting": "[2]", "value": -0.261}, {"measurement": "z-score", "setting": "[3]", "value": "-3.34 (inactive)"}, {"measurement": "z-score", "setting": "[4]", "value": "0.321 (inactive)"}, {"measurement": "z-score", "setting": "[5]", "value": "-0.0098 (inactive)"}]}, {"smiles": "C=CCOC(=O)[C@H]1[C@@H]2C(=O)O[C@@H](c3ccccc3)[C@@H](c3ccccc3)N2[C@@H](c2ccc(OCCOC(=O)[C@H]3C[C@H]4C(=O)N[C@@H](CCCC[N+](C)(C)C)C(=O)N4[C@H]3c3ccc(O)cc3)cc2)[C@]12C(=O)Nc1ccccc12", "values": [{"measurement": "composite z-score", "setting": "[1]", "value": "-0.436 (inactive)"}, {"measurement": "composite z-score", "setting": "XIP peptide (Xip251-270)", "value": 0.487}, {"measurement": "z-score", "setting": "[2]", "value": 1.04}, {"measurement": "z-score", "setting": "[3]", "value": "6.97 (inactive)"}, {"measurement": "z-score", "setting": "[4]", "value": "-0.179 (inactive)"}, {"measurement": "z-score", "setting": "[5]", "value": "-0.219 (inactive)"}]}, {"smiles": "C=C[C@H](C)[C@H](OC(=O)Nc1ccc(OC)cc1)c1ccc(O)c2ccccc12", "values": [{"measurement": "composite z-score", "setting": "[1]", "value": "0.79 (inactive)"}, {"measurement": "composite z-score", "setting": "XIP peptide (Xip251-270)", "value": -0.147}, {"measurement": "z-score", "setting": "[2]", "value": -0.767}, {"measurement": "z-score", "setting": "[3]", "value": "-4.27 (inactive)"}, {"measurement": "z-score", "setting": "[4]", "value": "-0.33 (inactive)"}, {"measurement": "z-score", "setting": "[5]", "value": "-0.382 (inactive)"}]}, {"smiles": "COc1cc2c(cc1O)C(c1ccc(CN3CCCC3)cc1)N(Cc1sc3ccccc3c1Cl)CC2", "note": "(configuration not stated)", "values": [{"measurement": "composite z-score", "setting": "[1]", "value": "0.656 (inactive)"}, {"measurement": "composite z-score", "setting": "XIP peptide (Xip251-270)", "value": 0.879}, {"measurement": "z-score", "setting": "[2]", "value": -1.58}, {"measurement": "z-score", "setting": "[3]", "value": "-5.24 (inactive)"}, {"measurement": "z-score", "setting": "[4]", "value": "0.356 (inactive)"}, {"measurement": "z-score", "setting": "[5]", "value": "0.653 (inactive)"}]}, {"smiles": "CN1C(=O)C2C=CC(C(O)C3=C[C@H]4C[C@@H](C3)C4(C)C)N(Nc3ccc([N+](=O)[O-])cc3[N+](=O)[O-])C2C1=O", "note": "(some centres not stated)", "values": [{"measurement": "composite z-score", "setting": "[1]", "value": "0.334 (inactive)"}, {"measurement": "composite z-score", "setting": "XIP peptide (Xip251-270)", "value": 0.704}, {"measurement": "z-score", "setting": "[2]", "value": 0.395}, {"measurement": "z-score", "setting": "[3]", "value": "-3.59 (inactive)"}, {"measurement": "z-score", "setting": "[4]", "value": "-0.21 (inactive)"}, {"measurement": "z-score", "setting": "[5]", "value": "-0.257 (inactive)"}]}, {"smiles": "CC(C)(C)OC(=O)CC[C@@]1(C(N)=O)N=C(c2ccc(OCCCO)cc2)O[C@@H]1c1ccccc1N=[N+]=[N-]", "values": [{"measurement": "composite z-score", "setting": "[1]", "value": "0.0344 (inactive)"}, {"measurement": "composite z-score", "setting": "XIP peptide (Xip251-270)", "value": 0.839}, {"measurement": "z-score", "setting": "[2]", "value": -0.338}, {"measurement": "z-score", "setting": "[3]", "value": "-6.23 (inactive)"}, {"measurement": "z-score", "setting": "[4]", "value": "-0.244 (inactive)"}, {"measurement": "z-score", "setting": "[5]", "value": "-0.0977 (inactive)"}]}]}
